Rows were chosen to be rich in hits. Some 2.9% of all compounds tested hit in one or more screens of this group.
Pol kappa inh: inhibitors of human DNA polymerase kappa; 400,000 tested, 0.53% active; Q9UBT6; AID 588579; purified Pol kappa, fluorescent DNA synthesis assay, 10 min; Potency, µM (series often up to 107 µM), most hits filed as inhibitors
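First, compounds were pin-transferred onto 10 nM Pol kappa. After 15 min at room temperature, substrate was added to 50 nM final. Fluorescence was then measured kinetically at 0 and 10 min.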
PI5P4K alpha inh: blocks human PI5P4K alpha kinase activity; P48426; PI5P4Kalpha enzyme, ADP-Glo luminescence, 60 min; hits give low values; max response, %; 330,000 tested, 1.2% active; active means max response of -50% or lower; inconclusive means between -30% and -50%; inactive means -30% or higher; further: value at the top dose of about 77 µM
Target sequence (P48426 whole entry, looked up): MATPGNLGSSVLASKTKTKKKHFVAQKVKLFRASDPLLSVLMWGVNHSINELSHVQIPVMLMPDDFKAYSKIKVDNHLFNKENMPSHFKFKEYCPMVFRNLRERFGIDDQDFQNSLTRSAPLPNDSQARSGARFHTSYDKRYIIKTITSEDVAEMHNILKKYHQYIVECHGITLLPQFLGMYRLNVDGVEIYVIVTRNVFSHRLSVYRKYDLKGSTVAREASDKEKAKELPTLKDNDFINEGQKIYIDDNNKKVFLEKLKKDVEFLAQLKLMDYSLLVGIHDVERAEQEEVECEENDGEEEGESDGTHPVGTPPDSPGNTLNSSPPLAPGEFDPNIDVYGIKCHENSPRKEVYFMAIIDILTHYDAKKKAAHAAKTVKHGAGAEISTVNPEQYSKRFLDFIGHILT
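Single end-point luminescence (ADP-Glo) quantified ADP from PI5P4Kalpha turnover; ATP 5 microM final, 1 h at RT, 0.1% CHAPS and 0.28 mM EGTA in HEPES pH 7.4.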
Pol eta inh: DNA polymerase eta (human) inhibition; 390,000 tested, 1.2% active; recombinant Pol eta, fluorescent DNA replication assay; Potency, µM (titrated, usually from 114 µM), usual class: inhibitors
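Pol eta (10 nM) was preincubated with compounds for 15 min at room temperature, after which fluorescent replication substrate (50 nM final) was added to start the reaction. Fluorescence was read kinetically at 0 and 10 min.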
Pol iota inh: inhibitors of human DNA polymerase iota; Pol iota fluorescent replication assay, 10 min; Potency, µM (top dose mostly 115 µM), actives largely listed as inhibitors; 390,000 tested, 1% active
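Pol iota at 10 nM preincubated 15 min with compounds at room temperature; reaction started with fluorescent substrate, 50 nM final. Fluorescence read kinetically at 0 and 10 min; buffer-only wells as negative control.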
Pol beta inh: inhibitors of human DNA polymerase beta; 340,000 tested, 1.3% active; P06746; Potency, µM (titrated, usually from 114 µM), hits mostly inhibitors; Pol beta primer extension/strand displacement, fluorescence kinetic; AID 485314
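Pol beta (10 nM) was preincubated with compound for 15 min at room temperature. The reaction was then started with 50 nM substrate and read immediately and after a further 10 min at room temperature.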
12-LOX inh: ALOX12 (human) lipoxygenase inhibition; 580,000 tested, 1.1% active; Potency, µM (doses to about 108 µM), most hits filed as inhibitors; P18054; purified 12hLO, xylenol orange hydroperoxide absorbance
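Purified human 12hLO at 150 nM in 25 mM Hepes, 0.01% Triton X-100, pH 7.0, preincubated 15 min at room temperature with compound. Reaction started with 40 uM arachidonic acid, 30 min at room temperature. Hydroperoxide measured by Fe-xylenol orange, 573/405 nm absorbance ratio.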
Hits are given with their value; 0 = inactive; ? = inconclusive; - = no result shown. Unless noted, the call rests on the fitted dose curve; in most records, active means well fitted inhibition curve with a large enough effect; inconclusive means small, poorly fitted or top-dose-only effect, or another doubt; inactive means no such curve, though single readings can be large or run the other way.

SMILES | Pol kappa inh | PI5P4K alpha inh | Pol eta inh | Pol iota inh | Pol beta inh | 12-LOX inh
CCc1cc(CC)n(-c2nc3c(c(=O)n(CC(=O)OC)c(=O)n3C)n2C)n1 | - | - | - | - | - | 0
Cc1cc(C)cc(NC(=S)Nc2ccc(Cl)c(Cl)c2)c1 | 0 | 0 | 0 | 0 | 0 | 40µM
CCc1nc2ccccc2n1CCCCOc1cccc(C)c1 | 0 | - | 0 | 0 | 0 | 40µM
Cc1ccc(S(=O)(=O)Nc2ccccc2N=Cc2ccc([N+](=O)[O-])cc2[N+](=O)[O-])cc1 | 0 | 0 | 0 | 0 | - | 25µM
S=c1[nH]nc(-c2cc3c(s2)-c2ccccc2CC3)o1 | 0 | -89 | 0 | 0 | 0 | 40µM
NS(=O)(=O)c1ccc(NC(=S)NC(=O)c2ccc(Br)o2)cc1 | 0 | 0 | 0 | 0 | ? | 0
O=C(N/N=C/C(Cl)=C/c1ccc([N+](=O)[O-])cc1)C(=O)Nc1ccc(C(=O)O)cc1 | 0 | 0 | ? | ? | ? | 0
Cc1cc(C)cc(NC(=O)CSc2cc(C)[nH]c(=O)n2)c1 | 0 | - | 0 | 0 | 0 | 0
Cc1cc(NC(=O)c2ccc(Cl)cc2F)n(CCC#N)n1 | - | - | - | - | - | 0
CCC(Sc1nc2nccnc2c(=O)n1Cc1ccc(OC)cc1)C(=O)Nc1ccc(OC)cc1 (centres undefined) | - | - | - | - | - | 0
CC(CCc1ccccc1)N1CCN(Cc2ccccc2)CC1 (centres undefined) | 0 | 0 | 0 | 0 | 0 | 5.62µM
CC1=NN(c2ccccc2)C(=O)/C1=C/C=C/C=C/N(C)C | ? | ? | 0 | 44.7µM | ? | ?
COc1ccc(C(=O)NCc2nnc(SCC(=O)NC3CCCCC3)n2C)cc1 | 0 | 0 | 0 | 0 | 0 | 40µM
Cc1ccc(Br)c(SCC(=O)O)c1 | - | - | - | - | - | 0
COc1cccc(NC(=O)c2cc(-c3ccc(C)o3)nc3ccccc23)c1 | ? | ? | 79µM | ? | ? | 0
O=C(NCCO)c1cc2cc(Cl)cc(Cl)c2oc1=O | 0 | ? | 0 | 0 | 0 | ?
O=C1COc2ccc(C(=O)COC(=O)c3ccccn3)cc2N1 | 0 | 0 | 0 | 0 | - | 0
Cc1ccc(-c2nc(CCNc3ncccc3C#N)co2)cc1 | - | - | - | - | - | 0
CCCCC1=CC2=C(c3ccco3)C(=O)C(C)(OC(=O)c3ccc(OC)cc3)C(=O)C2=CN1CCCCO (centres undefined) | 0 | 0 | 0 | ? | 0 | 0
COc1ccc(C(=O)Nc2cc(-c3nc4ccccc4s3)ccc2OC)cc1 | 0 | - | 0 | 0 | 0 | 0
C=CCc1cccc(/C=C/c2cc(=O)c3ccccc3[nH]2)c1O | 0 | 0 | ? | ? | 40µM | 0
COc1ccc(NS(=O)(=O)c2ccc(-c3cnc(C)o3)cc2)c(OC)c1 | - | - | - | - | - | 0
O=C(O)c1ccc2c(=O)n3c(nc2c1)/C(=C/c1cccc(Cl)c1Cl)CCCC3 | 0 | -73 | 0 | 0 | 0 | 0
CC(=O)NCCC(=O)N(C)CC(=O)Nc1ccccc1C(F)(F)F | - | - | - | - | - | 0
c1ccc(-c2nc3ccccc3c3nc4ccccc4n23)cc1 | 0 | 0 | ? | 0 | 0 | 0
SMILES | Pol kappa inh | PI5P4K alpha inh | Pol eta inh | Pol iota inh | Pol beta inh | 12-LOX inh
CCCCC1=CC2=C(c3ccco3)C(=O)C(C)(OC(=O)c3ccc(OC)cc3)C(=O)C2=CN1Cc1ccco1 (centres undefined) | 50µM | 0 | 0 | 4µM | 10µM | -
COc1cc(OC)cc(C(=O)Oc2cccc3ccccc23)c1 | - | - | - | - | - | 0
O=C1NN(c2ccccc2)C(=O)/C1=C\c1cccn1-c1ccc(Cl)c([N+](=O)[O-])c1 | ? | -62.6 | 20µM | ? | ? | ?
CC(C)N(C(=O)c1ccc(I)cc1)C(C)C | - | - | - | - | - | 0
CCCOc1cccc(C2C(C(=O)c3ccco3)=C(O)C(=O)N2c2nnc(C)s2)c1 (centres undefined) | 0 | 0 | 0 | 0 | 0 | 7.9µM
CC1(C)Cc2c(C#N)c(N)sc(=S)c2CS1 | 0 | ? | ? | ? | 0 | ?
O=C(N/N=C/c1ccc([N+](=O)[O-])o1)c1ccc2c(c1)OCO2 | 0 | 0 | 0 | ? | 39.8µM | 0
O=C(CS(=O)(=O)c1ccccc1)CS(=O)(=O)c1ccccc1 | - | - | - | - | - | 0
COc1cc(/C=C2\SC(=S)N(NS(=O)(=O)c3ccc(C)cc3)C2=O)cc(OC)c1OC | 0 | 0 | 0 | 0 | 0 | ?

Screening data from PubChem.
